This note sets out measurements from the supplement of paper PMC10477191.

Molecules are shown by their SMILES. ± gives the standard deviation of the averaged measurements.

This experiment relates to Drosophila ezoana antennal basiconic sensillum ab6. The experiment is described as follows: odor-evoked OSN spike response (post minus pre-stimulus); higher = stronger neuronal excitation. Particulars: odor dilution: 10^-4. How it is done:
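Single sensillum recordings from antennal basiconic sensilla of D. ezoana. A 500 ms pulse of odorant (10^-4 in mineral oil or DMSO) was delivered; the response is the change in action potential frequency between the 1 s pre- and post-stimulus windows (spikes/s).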
As to `CCCCCOC(C)=O` [pentyl acetate], the “odor-evoked OSN spike response” value worked out at 67.9 ± 20 spikes/s. For the molecule `CCCCCCCC(C)=O` [2-nonanone], the “odor-evoked OSN spike response” value worked out at 54.7 ± 22 spikes/s. On to `CCCC(=O)OCC` [ethyl butanoate], for which the “odor-evoked OSN spike response” value worked out at 52.1 ± 29 spikes/s. In the case of `CC(=O)CCC=C(C)C` [6-methyl-5-hepten-2-one], the “odor-evoked OSN spike response” value came out at 58.1 ± 30 spikes/s. Turning to `CCCCCC(C)=O` [2-heptanone], the “odor-evoked OSN spike response” value worked out at 60.9 ± 21 spikes/s. In the case of `CCOC(=O)C(C)O` (stereo not given) [Ethyl lactate] it was 58 ± 18 spikes/s; in that of `Oc1ccccc1` [phenol], 73 ± 38 spikes/s; in that of `CCCCC(C)O` (stereo not given) [2-hexanol], 67.3 ± 33 spikes/s. On to `CCOC(=O)CC(C)O` (stereo not given) [Ethyl-3-hydroxybutyrate], for which the “odor-evoked OSN spike response” value was 93.1 ± 33 spikes/s. As for `CCCCCCCC(C)O` (stereo not given) [2-nonanol], the “odor-evoked OSN spike response” value was 55.7 ± 33 spikes/s. As for `OCCc1ccccc1` [2-phenylethanol], the “odor-evoked OSN spike response” value stood at 53 ± 31 spikes/s. As for `CCCCCCO` [1-hexanol], the “odor-evoked OSN spike response” value is 77.5 ± 29 spikes/s. `CCOC(=O)c1ccccc1` [ethyl benzoate]: the “odor-evoked OSN spike response” value worked out at 66.1 ± 26 spikes/s. `COC(=O)c1ccccc1O` [Methyl salicylate]: the “odor-evoked OSN spike response” value is 58.3 ± 32 spikes/s. As to `C=CC(O)CCCCC` (stereo not given) [1-octen-3-ol], the “odor-evoked OSN spike response” value is 143 ± 47 spikes/s. Consider `CCCCCC(=O)OCC` [ethyl hexanoate], for which the “odor-evoked OSN spike response” value was 52.2 ± 20 spikes/s. For the molecule `CCOC(C)=O` [Ethyl acetate], the “odor-evoked OSN spike response” value turned out to be 55.2 ± 25 spikes/s. In the case of `C/C=C/C(=O)OCC` [Ethyl crotonate] it was 71.1 ± 37 spikes/s; in that of `CC(=O)C(C)O` (stereo not given) [acetoin], 69.8 ± 40 spikes/s; in that of `COc1ccccc1O` [guaiacol], 123 ± 36 spikes/s.
